Results filed as inconclusive are left out. Active and inactive are the calls of the source. Unless noted, the call rests on the fitted dose curve; in most records, active means well fitted curve in the direction sought with a large enough effect in the repeat runs; inconclusive means weak or mixed curves; inactive means no such curve, though single readings can be large; an effect the other way counts as inactive or inconclusive.
What was measured:
[1] = qHTS assay for small molecule agonists of the p53 signaling pathway (AID 651631; calls by dose curve; further: nearly all actives have a fitted effect of over 15% in size)
Method in brief: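 Beta-lactamase reporter activity under p53 response elements was quantified in HCT-116 cells by FRET fluorescence, following 16 h incubation with test compounds at 37 °C and 2 h substrate development at room temperature.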

[2] = qHTS assay for small molecules that induce genotoxicity in human embryonic kidney cells expressing luciferase-tagged ATAD5 (AID 651632); further: nearly all actives have a fitted effect of over 15% in size
Method in brief: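 Genotoxicity read-out via ATAD5-luciferase: HEK293T cells, 16 hr compound incubation at 37C, Amplite detection.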

[3] = qHTS assay for small molecule agonists of the p53 signaling pathway - cell viability (AID 651633; calls by dose curve;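 further: p53RE-bla HCT reporter cells with a stable beta-lactamase p53 reporter; series mostly up to about 83 µM; nearly all actives have a fitted effect of over 30% in size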)
Method in brief: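 p53RE-bla cells, seeded at 4,000 per well and rested 5 h at 37 C/5% CO2, received compounds in DMSO for 16 h at 37 C. CellTiter-Glo was then added, and luminescence was read after 30 min at room temperature to gauge cytotoxicity.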

[4] = qHTS assay for small molecules that induce genotoxicity in human embryonic kidney cells expressing luciferase-tagged ATAD5 - cell viability (AID 651634; calls by dose curve; further: nearly all actives have a fitted effect of over 25% in size)
Method in brief: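 Live-cell protease activity (CellTiter-Fluor, fluorescence) indicates viability. HEK293T cells with luciferase-tagged ATAD5; 15.5 hr compound treatment at 37C.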

[5] = qHTS assay for small molecule disruptors of the mitochondrial membrane potential - cell viability (AID 720634; calls by dose curve;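 further: human HepG2 liver cancer cells; series mostly up to about 83 µM; nearly all actives have a fitted effect of over 20% in size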)
Method in brief: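 Human hepatoma HepG2 cells were treated for 1 hr with test chemicals, then given m-MPI dye and CellTiter-Glo. Cell viability reflects luminescence proportional to cellular ATP.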

[6] = qHTS assay for small molecule disruptors of the mitochondrial membrane potential (AID 720635)
Method in brief: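 HepG2 cells (2,000/well) attached overnight at 37C, then took compound for 1 hr at 37C, 5% CO2. Mito-MPS dye was added for 30 min; fluorescence was read at 490/535 nm (monomers) and 540/590 nm (aggregates).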

[7] = qHTS assay to test for compound auto fluorescence at 590 nm (red) in HepG2 cells (AID 720674)
Method in brief: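 Compound auto-fluorescence is scored relative to Rose Bengal sodium, measured at 540/590 nm in live HepG2 cultures after 1 hr compound contact (37 C, 5% CO2).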

[8] = qHTS assay to test for compound auto fluorescence at 535 nm (green) in HepG2 cells (AID 720675)
[9] = qHTS assay to test for compound auto fluorescence at 460 nm (blue) in HEK293 cells (AID 720678)
Method in brief: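 HEK293 cells (2,000/well, medium with 10% dialyzed FBS) attached 4-5 hr, then exposed to compound overnight at 37C, 5% CO2. Blue fluorescence read at 405/460 nm, with triamterene as reference fluorophore.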

[10] = qHTS assay to test for compound auto fluorescence at 590 nm (red) in HEK293 cells (AID 720679)
Method in brief: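 HEK293 cells (2,000/well, 10% dialyzed FBS) attached 4-5 hr, then dosed with compound or DMSO and incubated overnight at 37C, 5% CO2. Red fluorescence read at 540/590 nm, Rose Bengal sodium as reference fluorophore.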

[11] = qHTS assay to test for compound auto fluorescence at 535 nm (green) in HEK293 cells (AID 720680)
[12] = qHTS assay to test for compound auto fluorescence at 460 nm (blue) in HEK293 cell free culture (AID 720681)
Method in brief: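 Test compounds were pinned into cell-free culture medium (DMEM with 10% FBS) and fluorescence was read directly at Ex/Em 405/460 nm. Signals were expressed as fluorescence equivalents of triamterene, with DMSO vehicle as control.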

[13] = qHTS assay to test for compound auto fluorescence at 590 nm (red) in HEK293 cell free culture (AID 720683)
Method in brief: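 Tox21 10K library compounds were pinned into cell-free DMEM with 10% FBS and fluorescence was read at excitation 540 nm. Activity is expressed as Rose Bengal sodium equivalency.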

[14] = qHTS assay to test for compound auto fluorescence at 590 nm (red) in HepG2 cell free culture (AID 720684)
Method in brief: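 Red fluorescence (540 nm excitation, 590 nm emission) was measured after compound transfer into cell-free MEM supplemented with 10% FBS. Values are equivalencies against Rose Bengal sodium.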

[15] = qHTS assay to test for compound auto fluorescence at 460 nm (blue) in HepG2 cell free culture (AID 720685)
Method in brief: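 Compound (23 nL) or DMSO pinned into cell-free MEM with 10% FBS; blue fluorescence read at 405/460 nm excitation/emission, expressed as auto-fluorescence equivalency to triamterene.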

[16] = qHTS assay to test for compound auto fluorescence at 535 nm (green) in HepG2 cell free culture (AID 720686)
[17] = qHTS assay to test for compound auto fluorescence at 460 nm (blue) in HepG2 cells (AID 720687)
Method in brief: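 Cells (2,000/well in MEM with 10% FBS) attached overnight at 37 C, then were exposed to compound or DMSO for 1 hr at 37 C, 5% CO2. Fluorescence read at Ex/Em 405/460 nm, expressed as triamterene-equivalent signal.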

[18] = target: Glucocorticoid receptor (Homo sapiens) (UniProt P04150); test: qHTS assay to identify small molecule agonists of the glucocorticoid receptor (GR) signaling pathway (AID 720691; active means well fitted activation curve with a large enough effect in the signal ratio in the repeat runs, not every such curve was filed as active; the % refers to the signal ratio; further: potency means the concentration at half of the fitted maximal effect)
Method in brief: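 Beta-lactamase reporter activity, read as fluorescence intensity, was measured in GR-bla HeLa cells exposed to compounds for 18 h at 37 C and then loaded with LiveBLAzer B/G FRET substrate for 2 h at room temperature.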

[19] = target: Glucocorticoid receptor (Homo sapiens) (UniProt P04150); test: qHTS assay to identify small molecule antagonists of the glucocorticoid receptor (GR) signaling pathway (AID 720692; active means well fitted inhibition curve with a large enough effect in the signal ratio in the repeat runs, not every such curve was filed as active; the % refers to the signal ratio)
Method in brief: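 Fluorescence from cleaved LiveBLAzer B/G FRET substrate reports GRE-driven beta-lactamase in HeLa cells; compounds are tested against 5 nM dexamethasone (final) over 18 h at 37 C, substrate incubation 2 h at room temperature.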

[20] = qHTS assay to test for compound auto fluorescence at 535 nm (green) in HEK293 cell free culture (AID 720682)
Method in brief: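 Each library compound, or DMSO control, is added by pintool to medium alone, comprising DMEM and 10% FBS. Emission at 535 nm following 485 nm excitation is quantified against fluorescein.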

Measured: Potency

Sequence of Glucocorticoid receptor (Homo sapiens) (P04150 whole entry, looked up): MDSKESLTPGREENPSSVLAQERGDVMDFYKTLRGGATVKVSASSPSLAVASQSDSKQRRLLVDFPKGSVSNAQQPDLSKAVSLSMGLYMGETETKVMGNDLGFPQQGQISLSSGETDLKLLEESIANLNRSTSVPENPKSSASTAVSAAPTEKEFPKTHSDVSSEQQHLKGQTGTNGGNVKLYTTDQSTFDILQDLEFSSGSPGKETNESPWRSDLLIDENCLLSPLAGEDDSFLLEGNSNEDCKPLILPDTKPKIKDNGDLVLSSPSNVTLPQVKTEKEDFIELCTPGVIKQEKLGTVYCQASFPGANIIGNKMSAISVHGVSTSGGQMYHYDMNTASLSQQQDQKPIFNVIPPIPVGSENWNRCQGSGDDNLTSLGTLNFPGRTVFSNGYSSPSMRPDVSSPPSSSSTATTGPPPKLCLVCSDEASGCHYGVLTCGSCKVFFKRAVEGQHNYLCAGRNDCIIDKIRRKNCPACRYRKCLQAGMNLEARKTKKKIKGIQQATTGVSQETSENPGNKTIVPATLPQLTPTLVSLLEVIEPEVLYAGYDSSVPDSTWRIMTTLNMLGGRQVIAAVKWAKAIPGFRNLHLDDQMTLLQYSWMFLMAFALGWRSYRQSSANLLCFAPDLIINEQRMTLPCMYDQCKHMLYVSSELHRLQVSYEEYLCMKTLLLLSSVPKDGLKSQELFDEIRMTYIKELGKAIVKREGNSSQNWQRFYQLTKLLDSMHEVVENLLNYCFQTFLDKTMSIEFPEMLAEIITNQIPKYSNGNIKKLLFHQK

C1OCOCO1
not listed: [20]
inactive: all other assays above

Nc1ccc(S(=O)(=O)Nc2ccnn2-c2ccccc2)cc1
not listed: [6] | [18]
inactive: all other assays above

CC1(C)C(O)C(C)(C)C1O (configuration not stated)
not listed: [6]
inactive: all other assays above

CC(C)CCCC(C)N (configuration not stated)
not listed: [3] | [18]
inactive: all other assays above

NS(=O)(=O)c1cc(C(=O)O)cc(N2CCCC2)c1Oc1ccccc1
active: [18] 9.1 µM
not listed: [6] | [15]
inactive: all other assays above

Nc1ccccc1S(=O)(=O)O
not listed: [6] | [14] | [18] | [19]
inactive: all other assays above

CN(C)CCCNCCCN(C)C
not listed: [5] | [6]
inactive: all other assays above

CC(C)(CC(=O)O)C(=O)O
not listed: [3] | [18] | [19]
inactive: all other assays above

COc1ccccc1OCC(O)CN1CCN(CC(=O)Nc2c(C)cccc2C)CC1 (configuration not stated)
not listed: [6] | [20]
inactive: all other assays above

CC[N+](C)(C)c1cccc(O)c1
not listed: [6] | [12] | [14] | [15] | [18] | [19]
inactive: all other assays above

Cc1cccn2c(=O)c(-c3nnn[nH]3)cnc12
not listed: [6] | [14]
inactive: all other assays above

CCC(=O)OC(C)c1ccccc1 (configuration not stated)
not listed: [6] | [12] | [14] | [15] | [19]
inactive: all other assays above

NC(=O)COCCN1CCN(C(c2ccccc2)c2ccc(Cl)cc2)CC1 (configuration not stated)
not listed: [6] | [15] | [20]
inactive: all other assays above

Cc1ccc(Cl)cc1Cl
not listed: [6] | [12] | [18]
inactive: all other assays above

O=C[C@H](O)[C@@H](O)[C@H](O)[C@H](O)CO
not listed: [6] | [12]
inactive: all other assays above

O=C(CCCN1CCC(O)(c2cccc(C(F)(F)F)c2)CC1)c1ccc(F)cc1
not listed: [6] | [14] | [20]
inactive: all other assays above

C[C@@H]1CCN(C(=O)[C@H](CCCN=C(N)N)NS(=O)(=O)c2cccc3c2NC[C@H](C)C3)[C@@H](C(=O)O)C1
not listed: [6] | [12] | [15] | [18] | [19]
inactive: all other assays above
